About 83,000 compounds went through this panel and 20% of them were active in at least one assay; those are over-represented in the sample as a whole.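 A percent growth of 40 corresponds to 60% growth inhibition; 0 means no net growth; -100 means all cells died. Active threshold: below 10.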 A number with no mark means an inactive call. Active and inactive are the calls of the source.
How the values were obtained:
Test in all cases: NCI-60 one-dose screen, 48 h (100 = growth as untreated, 0 = no growth, -100 = all killed)
Details in all cases: 10 µM unless noted
[1] = system: NCI-H23 lung
[2] = system: NCI-H226 lung
[3] = system: NCI-H322M lung
[4] = system: HOP-62 NSCLC
[5] = system: NCI-H460 lung
[6] = system: HOP-92 NSCLC
[7] = system: NCI-H522 lung
[8] = system: A549/ATCC NSCLC
[9] = system: 786-0 renal
[10] = system: COLO 205 colon
[11] = system: DU-145 prostate
[12] = system: K-562 leukemia
[13] = system: MALME-3M melanoma
[14] = system: MDA-MB-231 breast
[15] = system: RXF 393 renal
[16] = system: SF-268 CNS
[17] = system: SF-295 CNS
[18] = system: SF-539 CNS
[19] = system: UACC-257 melanoma
[20] = system: M14 melanoma

SMILES	growth [1]	growth [2]	growth [3]	growth [4]	growth [5]	growth [6]	growth [7]	growth [8]	growth [9]	growth [10]	growth [11]	growth [12]	growth [13]	growth [14]	growth [15]	growth [16]	growth [17]	growth [18]	growth [19]	growth [20]
Cc1ccc(N)c(O)c1	86.2%	97.5%	91%	91.7%	100%	68.1%	73.8%	85.4%	90.8%	132%	115%	94.3%	72.4%	81.7%	82.1%	103%	121%	99.1%	80.6%	85.6%
O=C1COCCN1c1ccc(NCc2cn(Cc3cccc4ccccc34)c3ccccc23)cc1	84%	5.06% (active)	91.5%	84.3%	64.4%	72.6%	86.3%	87.7%	98.8%	93.6%	98.7%	84.6%	90.1%	101%	43.1%	85.3%	89.6%	95.6%	78.4%	89%
CCCCCn1c(C)cc(/C=C\c2ccc3cc(C)ccc3[n+]2C)c1C	3.14% (active)	-58.4% (active)	30.3%	-58.9% (active)	-75.1% (active)	-64% (active)	-36.7% (active)	-84.5% (active)	-76.7% (active)	-92.5% (active)	-52.3% (active)	9.64% (active)	-67.5% (active)	-46.8% (active)	-60.8% (active)	-61% (active)	-90.9% (active)	-85.8% (active)	-99.1% (active)	-71.2% (active)
COc1cc(OC)c(/C=C/C(=O)c2c(N)cc(OC)cc2OC)c(OC)c1	8.81% (active)	75%	54.4%	43.6%	2.53% (active)	26.6%	-11.8% (active)	27.4%	35.2%	-24.4% (active)	12.6%	13.9%	63.6%	41.2%	-46.1% (active)	42.6%	4.26% (active)	-6.02% (active)	49.4%	18.2%
Clc1ccc(N2CCN(CCCN3CCN(c4cccc(Cl)c4)CC3)CC2)cc1	50.8%	90.5%	78.3%	67.7%	49.5%	42.7%	59.5%	58.3%	62.4%	42.3%	79.7%	38.8%	52.8%	50.6%	41%	79.2%	51.7%	56.4%	37.4%	44.1%
N#CC1C(=O)NC(c2ccccc2[N+](=O)[O-])c2sc3c(F)cccc3c21 (stereo not given)	68.9%	-14.9% (active)	67.2%	33.8%	2.01% (active)	82.7%	88.6%	47.2%	90%	70.1%	89.9%	35.9%	74.7%	75.6%	69.9%	86.7%	20.8%	85.7%	-37.3% (active)	92.7%
CCOC(=O)c1cc(C#N)n2ncc3ccccc3c12	94.1%	91.2%	102%	90.8%	101%	80.7%	93.3%	100%	95.7%	118%	109%	95.1%	102%	98.6%	102%	101%	103%	89%	-53.6% (active)	93.2%
COc1ccc2[nH]c(C(=O)N3CCN(C(=O)OCc4ccc5c(Br)cc(Br)c(O)c5n4)CC3)cc2c1	-78.2% (active)	-84.3% (active)	-87.1% (active)	-67% (active)	-60.3% (active)	-83.9% (active)	-78.4% (active)	-79.5% (active)	-93% (active)	-83.1% (active)	-97.8% (active)	2.19% (active)	-95.3% (active)	-84.6% (active)	-87.9% (active)	-80.2% (active)	-87.8% (active)	-99.8% (active)	-59.1% (active)	-77.9% (active)
CCOc1cc(/C=N\NC(=O)N/N=C/c2ccc(O)c(OCC)c2)ccc1O	33%	55.5%	50.7%	38.9%	11.8%	80.7%	-18.6% (active)	59.4%	28.6%	42.7%	14.9%	10.6%	60.2%	51.5%	24.9%	45.7%	18%	-9.06% (active)	61.9%	19.3%
CCN=Cc1c(O)c(O)c(C(C)C)c2cc(C)c(-c3c(C)cc4c(C(C)C)c(O)c(O)c(C=NCC)c4c3O)c(O)c12	24.9%	80.4%	48.3%	51.3%	26%	16.3%	43.3%	27.2%	72.5%	7.89% (active)	53%	16.4%	75.1%	50.5%	68.2%	44.7%	29.5%	55.2%	85.2%	61.6%
O=C(O)c1cccc(CN2CCN(c3cc4c(cc3F)c(=O)c(C(=O)O)cn4C3CC3)CC2)c1O	101%	106%	111%	105%	106%	97%	87.1%	99.5%	102%	103%	112%	102%	96.3%	106%	118%	105%	104%	101%	97.7%	101%
Cc1ncc(C(=O)Nc2ccc(CN3CCN(C)CC3)c(C(F)(F)F)c2)cc1C#Cc1c(N)ncc2ccc(C#N)cc12	35.8%	19.9%	34.4%	16.5%	43.4%	-8.03% (active)	46.9%	34.4%	-51% (active)	7.77% (active)	27.7%	4.11% (active)	-34.3% (active)	-12.5% (active)	-45% (active)	42.1%	74.4%	48.4%	-1.39% (active)	-12% (active)
O=C1/C(=C/c2cccc(OCc3ccccc3)c2)Oc2cc(OCCN3CCCCC3)ccc21	86.4%	100%	75.4%	89.4%	83.3%	46.9%	106%	79.5%	67.7%	93.8%	88.1%	-37.8% (active)	58.3%	71%	68.6%	81%	95.5%	68.1%	94.5%	88.6%
O=C1CC(c2ccc3c(c2)OCO3)Nc2ccccc21 (stereo not given)	40.2%	65.3%	51.3%	24.2%	10.5%	20.5%	19.8%	21.8%	42.2%	-16.4% (active)	7.64% (active)	12.4%	46%	38.9%	-22% (active)	43.1%	4.53% (active)	0.134% (active)	42.3%	-15.8% (active)
Cc1nn(-c2ccccc2)c(N2CCOCC2)c1-c1nc2ccc([N+](=O)[O-])cc2[nH]1	107%	111%	93.2%	128%	99.5%	117%	80.5%	94%	107%	124%	98.4%	88.4%	105%	109%	113%	89.7%	99.8%	109%	106%	108%
